In PubChem BioAssay (EPA / NIEHS):
Results filed as inconclusive are left out. Active and inactive are the calls of the source. Rule for the calls, unless noted: active = hit-call score of the fitted dose curve at least 0.9, where 1 is the maximum; inconclusive = response in the unintended direction; inactive = score below 0.9.

Legend:
[1] = Tanguay_ZF_120hpf_MORT_legacy: (Legacy) Oregon State University Tanguay Lab 120 Hour Post-fertilization zebrafish Assay for Mortality (AID 2283633)
How it was run: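 Dechorionated Tropical 5D wild-type zebrafish embryos, one per well from 6 hpf, were statically exposed at 28C in the dark until 120 hpf (0.64% DMSO final). Mortality was scored as present/absent by brightfield microscopy, fitted positively versus DMSO.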

[2] = Tanguay_ZF_120hpf_YSE_legacy: (Legacy) Oregon State University Tanguay Lab 120 Hour Post-fertilization zebrafish Assay for Yolk Sac Edema (AID 2283634)
How it was run: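 Tropical 5D wild-type embryos, dechorionated with pronase at 4 hpf, were exposed singly from 6 hpf to 120 hpf under static, sealed, dark conditions at 28C with 0.64% DMSO final. Yolk sac edema was scored present/absent by brightfield microscopy.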

[3] = Tanguay_ZF_120hpf_AXIS_legacy: (Legacy) Oregon State University Tanguay Lab 120 Hour Post-fertilization zebrafish Assay for Body Axis Malformation (AID 2283635)
How it was run: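 Tropical 5D wild-type zebrafish embryos, dechorionated with pronase at 4 hpf, were placed singly in wells at 6 hpf and exposed statically to test chemical (0.64% DMSO final) at 28C until 120 hpf, then scored by brightfield for body axis defects.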

[4] = Tanguay_ZF_120hpf_EYE_legacy: (Legacy) Oregon State University Tanguay Lab 120 Hour Post-fertilization zebrafish Assay for Eye Malformation (AID 2283636);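 note: binary presence or absence of eye malformation scored by brightfield in 120 hpf larvae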
How it was run: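 Binary brightfield scoring of eye defects at 120 hpf after static exposure from 6 hpf of single pronase-dechorionated wild-type embryos (28C, 0.64% DMSO). Non-mortality endpoints omitted where embryos died; fit vs DMSO.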

[5] = Tanguay_ZF_120hpf_SNOU_legacy: (Legacy) Oregon State University Tanguay Lab 120 Hour Post-fertilization zebrafish Assay for Snout Malformation (AID 2283637)
How it was run: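 Binary snout-malformation call at 120 hpf in wild-type 5D embryos, chorion removed by pronase, under static exposure from 6 hpf at 28C (0.64% DMSO). Embryos dying by 24 or 120 hpf excluded.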

[6] = Tanguay_ZF_120hpf_JAW_legacy: (Legacy) Oregon State University Tanguay Lab 120 Hour Post-fertilization zebrafish Assay for Jaw Malformation (AID 2283638)
How it was run: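 Tropical 5D wild-type embryos, dechorionated with pronase at 4 hpf, were placed singly per well at 6 hpf and statically exposed at 28C until 120 hpf (0.64% DMSO final). Jaw malformation scored as present/absent by brightfield microscopy at 120 hpf, analyzed relative to DMSO.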

[7] = Tanguay_ZF_120hpf_OTIC_legacy: (Legacy) Oregon State University Tanguay Lab 120 Hour Post-fertilization zebrafish Assay for Otic Vesicle Malformation (AID 2283639)
How it was run: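 Statically exposed wild-type 5D zebrafish embryos, kept sealed and dark at 28C through 120 hours post fertilization, were examined by brightfield microscopy for otic vesicle defects. Responses were recorded as present or absent and analysed relative to DMSO.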

[8] = Tanguay_ZF_120hpf_BRAI_legacy: (Legacy) Oregon State University Tanguay Lab 120 Hour Post-fertilization zebrafish Assay for Brain Malformation (AID 2283641)
How it was run: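 Tropical 5D wild-type zebrafish embryos were exposed statically in sealed, foil-covered plates at 28C until 120 hpf, with 0.64% (vol/vol) final DMSO. Brain malformation was scored present/absent by brightfield microscopy, relative to DMSO baseline.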

[9] = Tanguay_ZF_120hpf_PFIN_legacy: (Legacy) Oregon State University Tanguay Lab 120 Hour Post-fertilization zebrafish Assay for Pectoral Fin Malformation (AID 2283648);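 note: each larva judged yes or no for fin defect by brightfield with dead larvae skipped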
How it was run: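 Pectoral fin malformation was recorded as a binary endpoint at 120 hpf in wild-type Tropical 5D larvae, which had been dechorionated and exposed statically from 6 hpf at 28C in 0.64% DMSO. Dead embryos were excluded.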

[10] = Tanguay_ZF_120hpf_CFIN_legacy: (Legacy) Oregon State University Tanguay Lab 120 Hour Post-fertilization zebrafish Assay for Caudal Fin Malformation (AID 2283649)
How it was run: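 Tropical 5D wild-type embryos, dechorionated with pronase at 4 hpf, were placed singly in wells at 6 hpf and statically exposed to compound at 28C until 120 hpf (0.64% DMSO). Caudal fin malformation was scored present/absent by brightfield microscopy.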

[11] = Tanguay_ZF_120hpf_PIG_legacy: (Legacy) Oregon State University Tanguay Lab 120 Hour Post-fertilization zebrafish Assay for Pigmentation Malformation (AID 2283650)
How it was run: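 Pigment malformation recorded as a binary call at 120 hpf in zebrafish (Tropical 5D) exposed singly from 6 hpf after pronase dechorionation. Static, sealed, 28C exposure, 0.64% DMSO; mortality excludes scoring; positive-direction fit against DMSO.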

[12] = Tanguay_ZF_120hpf_CIRC_legacy: (Legacy) Oregon State University Tanguay Lab 120 Hour Post-fertilization zebrafish Assay for Circulatory Malformation (AID 2283651)
How it was run: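 Embryos are dechorionated at 4 hpf, plated one per well at 6 hpf, then held under static exposure at 28C until 120 hpf. Malformations are recorded as binary calls; mortality excludes other endpoints.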

[13] = Tanguay_ZF_120hpf_TRUN_legacy: (Legacy) Oregon State University Tanguay Lab 120 Hour Post-fertilization zebrafish Assay for Truncated Body (AID 2283655)
How it was run: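 Tropical 5D wild-type embryos, dechorionated with pronase at 4 hpf, were placed singly in wells at 6 hpf and statically exposed at 28C until 120 hpf, final DMSO 0.64%. Truncated body was scored present/absent by brightfield microscopy.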

[14] = Tanguay_ZF_120hpf_NC_legacy: (Legacy) Oregon State University Tanguay Lab 120 Hour Post-fertilization zebrafish Assay for Notochord and Tail Malformation (AID 2283656)
How it was run: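 Binary scoring of notochord distortion by brightfield microscopy; embryos dying were not scored. Wild-type Tropical 5D embryos, chorion removed, exposed singly and statically from 6 to 120 hpf, 28C, sealed, 0.64% DMSO.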

[15] = Tanguay_ZF_120hpf_TR_legacy: (Legacy) Oregon State University Tanguay Lab 120 Hour Post-fertilization zebrafish Assay for Touch Response (AID 2283667)
How it was run: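 Binary touch-response endpoint in larvae at 120 hpf after static waterborne exposure from embryo stage (28°C, 0.64% DMSO vehicle, 5 uM trimethyltin chloride as positive control); embryos dead at 24 or 120 hpf excluded; fitted as gain versus DMSO.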

[16] = STM_H9_OrnithineISnorm_perc: Stemina devTOX quickPredict H9 human embryonic stem cell (hESC)-based Assay for Ornithine (ORN) Metabolite Biomarker, Normalized (AID 2283712; active = hit-call score of the fitted dose curve at least 0.9, where 1 is the maximum; inactive = score below 0.9;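 note: ornithine released into spent medium during last day measured by mass spectrometry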)
How it was run: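 Ornithine secreted by H9 hESCs after 72h compound treatment (daily media/compound renewal) was quantified in final-day media by UPLC-HRMS. Values are isotope-standard-normalized, expressed relative to 0.1% DMSO, fitted in positive direction.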

[17] = STM_H9_CystineISnorm_perc: Stemina devTOX quickPredict H9 human embryonic stem cell (hESC)-based Assay for Cystine (CYSS) Metabolite Biomarker, Normalized (AID 2283713; active = hit-call score of the fitted dose curve at least 0.9, where 1 is the maximum; inactive = score below 0.9)
How it was run: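 Cells are held undifferentiated and treated for 72h, receiving fresh medium with compound every 24h. Cystine secreted during the final day is quantified by UPLC-HRMS against a labeled spike-in, then expressed relative to the DMSO vehicle median.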

[18] = STM_H9_OrnCyssISnorm_ratio: Stemina devTOX quickPredict H9 human embryonic stem cell (hESC)-based Assay for Ornithine (ORN):Cystine (CYSS) Ratio (AID 2283714)
How it was run: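 Ratio of internal-standard-normalized ornithine to cystine, measured by UPLC-HRMS in spent media from the last 24 h. H9 cells kept pluripotent, dosed 72 h with daily media and compound renewal; DMSO 0.1% serves as baseline.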

Measured: AC50

c1cc[n+]2c(c1)-c1cccc[n+]1CC2
inactive: [1] | [2] | [3] | [4] | [5] | [6] | [7] | [8] | [9] | [10] | [11] | [12] | [13] | [14] | [15]
active: [16] 8.35 µM | [17] 1.7 µM | [18] 2.36 µM
